Compound activity: PubChem, several laboratories
The list is not random: actives were taken first. Their share in the collection is about 3.9%.
SKKanGAS inh = blocks kanamycin growth of S. pyogenes SKKanGAS strain. 1.3% of 300,000 active. BacTiter-Glo, 6 h. AID 1662. inhibition, % at 7.5 µM;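 active = mean replicate score, as percent of positive control median, at least 50; inconclusive = mean below 50 but one replicate at or above 50; inactive = mean and every replicate below 50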;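 note: strain carries kanamycin resistance gene driven by streptokinase promoter and grows in 40 µg/ml kanamycin; loss of luminescence reflects streptokinase promoter inhibition or plain growth inhibition; 0% = median of DMSO wells and 100% = positive control at its reference dose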
WT yeast gro inh = growth inhibition of WT yeast, mitochondrial fusion screen; mitochondrial fusion phenotypic screen, WT strain; inhibition, % at 10 µM; 2.1% of 190,000 active; AID 1362; in the data active = inhibition above about 58%; tested in S. cerevisiae
Platelet DG rel = modulates dense granule release in human platelets. inhibition, %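 (compounds screened at 7.5 µM in platelet-rich plasma)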. human platelet-rich plasma, SFLLRN dense granule ATP release, luminescence. 0.22% of 300,000 active. AID 1663;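 active = mean replicate score, as percent of positive control, at or above 50; inconclusive = mean below 50 but at least one replicate at or above 50; inactive = mean and every replicate below 50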
TPT1 inhibitor = C. albicans TPT1 enzyme inhibition; recombinant caTPT1, FP RNA substrate dephosphorylation; inhibition, % at 5 µM; 0.81% of 300,000 active; AID 1962;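 active = inhibition above the mean of all tested compounds plus 3 SD, set per screening campaign, cut at about 24% in these data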;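 note: plate controls were DMSO alone for no effect and ferristatin control at 100 nM for full effect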
PHOSPHO1 block = PHOSPHO1 (human) inhibition. recombinant PHOSPHO1, absorbance phosphatase assay. inhibition, % at 13.3 µM. 1.1% of 290,000 active. AID 1565; in the data active = inhibition above about 60%
Rtt109 HAT inh = blocks Candida albicans Rtt109/Vps75 acetyltransferase activity | Q5AAJ8 | purified Rtt109/Vps75, ThioGlo CoA-SH fluorescence, 4 h | inhibition, % at 34.9 µM | 0.16% of 330,000 active;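 active = inhibition of at least 50% in every replicate; inconclusive = best replicate reaches 50% inhibition but some replicates fall short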
Target sequence (Q5AAJ8 whole entry, looked up): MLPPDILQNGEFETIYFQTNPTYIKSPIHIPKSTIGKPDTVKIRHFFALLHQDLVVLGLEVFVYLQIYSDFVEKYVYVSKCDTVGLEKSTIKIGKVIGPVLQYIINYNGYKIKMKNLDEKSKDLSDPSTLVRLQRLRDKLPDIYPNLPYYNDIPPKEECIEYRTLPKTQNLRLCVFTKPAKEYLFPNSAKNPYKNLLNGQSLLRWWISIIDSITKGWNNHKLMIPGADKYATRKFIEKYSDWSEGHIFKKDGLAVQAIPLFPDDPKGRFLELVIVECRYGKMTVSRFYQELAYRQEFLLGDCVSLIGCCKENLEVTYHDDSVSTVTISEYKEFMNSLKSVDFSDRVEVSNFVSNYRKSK
* = called active by the depositor; ? = inconclusive; / = no result given.

SMILES	SKKanGAS inh	WT yeast gro inh	Platelet DG rel	TPT1 inhibitor	PHOSPHO1 block	Rtt109 HAT inh
COc1ccc(Sc2nc(-c3ccccn3)ncc2OC)cc1	11	63	0	-4	-25	4
O=C(NCc1ccc(Cl)cc1)c1ccc(NC(=O)C2CCCO2)cc1 (centres undefined)	-9	/	-1	-1	22	-4
CCc1nn(CCCC(=O)NCc2ccccc2Br)c(=O)c2cc3occc3n12	59*	/	-9	1	11	-18
O=C(Nn1c(Cc2ccccc2)nc2ccccc2c1=O)c1c(O)c2cccc3c2n(c1=O)CCC3	71*	68*	14	2	2	0
Cc1cccc(C)c1NC(=S)N/N=C/c1ccc(OCCC(C)C)cc1	67*	27	8	-2	16	-19
O=C(CNC(=O)N1CC(=O)Nc2ccccc21)Nc1cc(Cl)ccc1Cl	-7	/	-11	-5	22	-8
CCc1c(C)nc(Nc2nc(C)c3ccc(OC)cc3n2)[nH]c1=O	2	62*	-8	2	3	0
O=C(CN1C(=O)/C(=C/c2ccco2)SC1=S)Nc1ccc(O)c(C(=O)O)c1	7	/	5	12	2	1
N#C/C(=C\c1ccc(N2CCOCC2)cc1)c1ccccc1	3	18	3	3	-2	-7
CCCCC1(C(=O)OC)NC(c2ccc(O)cc2)C2C(=O)N(c3ccccc3)C(=O)C21 (centres undefined)	-3	/	-1	2	39	4
N#Cc1c(-c2ccccc2Cl)cc(C2CC2)nc1N	/	-3	/	-2	84*	-2
COC(=O)c1ccc(CN2CCC(Oc3cccc(C(=O)N4CCOCC4)c3)CC2)cc1	-1	/	8	-1	25	-3
CCCCn1c(-c2cc(Cl)ccc2OC)n[nH]c1=S	/	16	24	-1	60*	9
COc1ccc(OC)c(-c2cc(C3CCN(c4cc(Cl)nc(N)n4)CC3)[nH]n2)c1	24	66*	-6	-2	32	-4
Cc1ccc(C)c2[nH]c(=O)c(C(c3nnnn3C3CCCC3)N3CCOCC3)cc12 (centres undefined)	-5	4	-5	3	-16	1
CC(=O)N/C(=C/C(C)C)c1ccccc1	/	/	/	/	/	9
O=C1COc2ccc(C(=O)CSc3nnc(-c4cccs4)n3Cc3ccccc3)cc2N1	13	12	1	1	74*	7
O=C(CN1CCN(S(=O)(=O)c2ccc(Cl)c(Cl)c2)CC1)N1CCCC1	/	/	/	/	/	0
COc1cc(OC)c(NC(=S)Nc2cc(Cl)cc(Cl)c2)cc1Cl	3	83*	2	-3	14	1
COc1cc(NC(=S)NCc2ccco2)cc(OC)c1OC	0	4	-1	-2	-4	0
CC(=O)c1c(C)[nH]c(C(=O)CN2C(=O)NC3(CCCCC3)C2=O)c1C	/	/	/	/	/	9
Cc1cc(-c2nc3c4c5c(sc4[nH]c(=O)n3n2)CCC5)c(C)o1	16	3	-1	16	80*	10
COc1ccc(-c2oc3ccc(N4CCOCC4)cc3c2C#CC2(O)CCCCC2)cc1	69*	/	-1	1	/	-8
CC(C)Nc1nc(NC(C)C)nc(N(C)n2cnnc2)n1	7	8	10	-12	94*	-1
O=C(Nc1ncc(Cc2cccc([N+](=O)[O-])c2)s1)c1ccco1	4	0	8	-2	60*	6
SMILES	SKKanGAS inh	WT yeast gro inh	Platelet DG rel	TPT1 inhibitor	PHOSPHO1 block	Rtt109 HAT inh
Cc1nc(Nc2nc(-c3ccccc3)cc(=O)[nH]2)nc2ccccc12	82*	/	17	-1	/	0
CC(=NO)c1ccc2c(c1)C(=NO)c1ccccc1-2	/	/	/	/	/	7
Cc1ccc(Cn2c(SCC(=O)N/N=C/c3ccc(C)o3)nc3ccccc32)cc1	30	45	-5	0	91*	5
O=C(C1CCN(S(=O)(=O)c2cccs2)CC1)N1CCCC(C(F)(F)F)C1 (centres undefined)	-1	/	-4	3	18	-3
O=C(COc1ccc(S(=O)(=O)N2CCOCC2)cc1)N1CCN(c2ccccc2)CC1	-2	/	-21	-2	68*	-4
CCOC(=O)c1ccc(N=C2C(=S)N(c3ccc(C(=O)OCC)cc3)C(=N)N2/N=C/c2ccccc2)cc1	7	21	-3	0	-26	64*
COC(=O)c1ccc(CSc2nc3ccc(Cl)cc3[nH]2)o1	-1	-14	13	-6	35	0
O=C(Nc1cccc(S(=O)(=O)N2CCCCC2)c1)C1CCCN1S(=O)(=O)c1ccccc1F (centres undefined)	/	/	/	/	/	-1
